Shiga toxin inh = blocks Shiga toxin action in Vero cells. Vero cells, Shiga toxin protein synthesis inhibition reporter. inhibition, % at 38.7 µM. hit rate 9.2% among 290,000; in the data active = inhibition mostly above about 28%, no sharp cut-off; inactive = mostly below about 43%; also: 0% is about no effect
CHX counter = counter-screen for Shiga toxin inhibitors: cycloheximide protein synthesis inhibition | cell reporter, cycloheximide protein synthesis inhibition counterscreen | max response, % | hit rate 12% among 300,000 | AID 2314; in the data active = max response mostly above about 13%, no sharp cut-off; inactive = mostly below about 14%; also: read at 38.3 µM for the half of the compounds with a filed dose; 0% is about no effect
MARV entry inh = Marburg virus entry inhibition; Potency, µM (series often up to 37.8 µM), for the others: top-dose activity change, negative = inhibition, usual class: inhibitors; Marburg virus pseudotyped entry inhibition, cell reporter; hit rate 1.8% among 300,000; AID 540276; calls by dose curve; tested in HEK293 cells; also: potency is read from the fitted curve at half-maximal effect; % is scaled to controls: 0 for no effect and ±100 for the full control effect
VACV mCherry inh = inhibitors of vaccinia virus infection (mCherry reporter signal); Vaccinia virus mCherry reporter infection, fluorescence; Potency, µM (series often up to 36.5 µM), for inactives: at the highest dose activity change, negative = inhibition, hits mostly inhibitors; hit rate 0.63% among 310,000; calls by dose curve; tested in A549 cells; also: potency is read from the fitted curve at half-maximal effect; % is scaled to controls: 0 for no effect and ±100 for the full control effect; nearly all actives have a fitted effect of over 35% in size
Vaccinia Venus = inhibitors of vaccinia virus (Venus reporter). Vaccinia virus Venus reporter expression, fluorescence. Potency, µM (doses to about 36.5 µM), for inactives: at the highest dose activity change, negative = inhibition, actives largely listed as inhibitors. hit rate 0.46% among 330,000. AID 720580; calls by dose curve; tested in A549 cells; also: potency is read from the fitted curve at half-maximal effect; % is scaled to controls: 0 for no effect and ±100 for the full control effect; nearly all actives have a fitted effect of over 30% in size
LASV entry inh = inhibitors of Lassa virus binding or cell entry. AID 540256. hit rate 1.2% among 300,000. Lassa virus pseudotype entry inhibition, cell reporter. Potency, µM (titrated, usually from 37.9 µM), for inactives: at the highest dose activity change, negative = inhibition, usual class: inhibitors; calls by dose curve; tested in HEK293 cells; also: potency is read from the fitted curve at half-maximal effect; % is scaled to controls: 0 for no effect and ±100 for the full control effect; nearly all actives have a fitted effect of over 50% in size
* hit, by the source's call; i = inactive; u = inconclusive; x = not tested or not shown; [ ] = dose if it differs, or a comment. This excerpt belongs to a sample that is enriched for hits.

SMILES	Shiga toxin inh	CHX counter	MARV entry inh	VACV mCherry inh	Vaccinia Venus	LASV entry inh
COc1ccc(NC(=O)CCc2nnc3n(C)c(=O)c4sccc4n23)cc1Cl	x	x	u	-3%	-10%	-2%[46.1 µM]
CCOC(=O)c1cc(-c2ccccc2)nn1Cc1ccccc1	x	x	u	-1%	4%	-13%[46.1 µM]
CC(CNC(=O)Cn1cnc2c(NCc3ccccc3)ncnc21)c1ccccc1 (stereo unspecified)	x	x	x	i	-11%	x
Cc1ccc(N2C(=O)/C(=C\c3ccc(C(C)C)cc3)N=C2SC2CCOC2=O)cc1 (stereo unspecified)	-4	-5	6.3µM*	-21%	-2%	5µM*
Cc1cc(C(=O)N/N=C2\CCCc3ccccc32)c(C)o1	51	26*	8%	x	x	-20%
CCOc1ccc(C(=O)c2cn(CC(=O)Nc3ccc(F)cc3)c3cc4c(cc3c2=O)OCCO4)cc1	x	x	-5%[46.1 µM]	-18%	-8%	-1%[46.1 µM]
CCOc1ccc(NC(=S)Nc2cccc3cnccc23)cc1	11	14*	-1%	i	1%	-6%
COc1ccc(/C=N/N=C2/SCC(=O)N2Cc2ccccc2)cc1	86*	47*	u	-19%	-13%	u
COc1ccc(-n2nc(C(=O)NCC(=O)N3CCC(C)CC3)c3ccccc3c2=O)cc1	48*	33*	2%[46.1 µM]	-15%	-11%	x
Oc1ccc(-c2nc3ccccn3c2NCc2ccc3c(c2)OCO3)cc1	15	25*	-6%	x	5%	-12%
O=C(NCCc1ccccc1)C(=O)NCC1CCCN1S(=O)(=O)c1cccs1 (stereo unspecified)	x	x	u	u	-30%	u
O=C(NC(c1ccc(Cl)cc1)c1cccnc1)C1CCN(CCOc2ccc(Cl)cc2Cl)CC1 (stereo unspecified)	x	x	x	i	-17%	x
CCNc1nc2cccnc2s1	38	26*	x	x	x	x
COc1ccc(OC)c(-c2csc(NC(=O)c3ccc(OCC4CCCO4)cc3)n2)c1 (stereo unspecified)	40*	39*	1%	x	x	x
CCOC(=O)CCN1C(=O)[C@@H]2[C@H]3[C@H](O)[C@H](O)CC(=NOCc4ccccc4)[C@@H]3CC[C@H]2C1=O	x	x	-7%[14.2 µM]	x	x	u
CCCS(=O)(=O)Nc1cc(-c2cn3cccc(C)c3n2)ccc1C	x	x	18%[46.1 µM]	-20%	-16%	12%[46.1 µM]
O=C(NNC(=O)C1C2C=CC(C2)C1C(=O)O)c1ccccc1 (stereo unspecified)	101*	39*	u	i	0%	2%[46.1 µM]
COc1cccc(C(=O)c2cc3cc(Cl)ccc3[nH]2)c1	42*	38*	-6%	-15%	u	-11%
Cc1nn(-c2ccccn2)c2c1-c1nc(N)ncc1CC2	49*	36*	-31%[46.1 µM]	-26%	-11%	-16%
Cc1cc(Cl)n2c(nc3ccccc32)c1C#N	17	-2	4.5µM*	u	-29%	u
O=C(Nc1ccc2nc(-c3ccccc3)[nH]c2c1)c1ccco1	47*	36*	u	-2%	-12%	u
O=C(Nc1cccnc1)c1ccc(F)cc1	-8	-3	14%	u	-28%	0%
CC1CCN(c2nc3c(S(=O)(=O)c4ccccc4)nnn3c3ccsc23)CC1	x	x	x	-11%	-4%	6%[46.1 µM]
CCOC(=O)N1CCC(NS(=O)(=O)c2ccc3c(c2)OCC(=O)N3)CC1	2	-4	21%	x	x	9%
Cc1ccccc1NC(=O)CSc1nnc(C)c2ccccc12	42	2	8%[46.1 µM]	-11%	-8%	1%
SMILES	Shiga toxin inh	CHX counter	MARV entry inh	VACV mCherry inh	Vaccinia Venus	LASV entry inh
NC(Cc1ccccc1)c1nc2ccccc2[nH]1 (stereo unspecified)	48*	18*	16%[46.1 µM]	-10%	-8%	18%
CC(C)CC(NC(N)=O)C(=O)NCc1ccccc1Cl (stereo unspecified)	36	35*	-5%[46.1 µM]	-1%	-18%	0%[46.1 µM]
COc1cccc(OC)c1OCCCOc1c(OC)cccc1OC	-6	-3	-13%[46.1 µM]	-15%	-8%	1%
COc1ccc2nc(SCC(=O)/C(C#N)=C(\C)N)[nH]c2c1	97*	47*	u	i	0%	u
O=c1oc(-c2cccc([N+](=O)[O-])c2)nc2ccccc12	x	-4	-5%	-3%	-17%	-20%
Cc1nn(-c2ccc(Br)cc2)c(=O)c2ccccc12	125*	70*	u	2%	9%	u
Cc1ccccc1Cn1nnc(-c2ccc(C(=O)O)cc2)n1	-2	-4	u	6%	4%	0%
N#CCCN1CCCc2cc(N=Nc3ccc(C(F)(F)F)cc3)ccc21	61*	43*	u	u	-16%	1%[46.1 µM]
CCCc1cc(C(=O)Nc2cccc(C(C)=O)c2)no1	67*	31*	x	i	1%	x
CCCCNC(=O)Nc1cc(C)on1	13	12	2%	x	x	4%
CC12CNCC(C)(CN(C(c3ccccc3)c3ccccc3)C1)C2	-5	3	u	x	-27%	20µM*
COc1ccccc1CCNC(=O)c1csc2c1CCCC2	38*	13	u	-19%	-16%	u
ON(Cc1c(F)cccc1Cl)Cc1c(F)cccc1Cl	-6	-1	x	x	x	x
CCOC(=O)C1(CCCc2ccccc2)CCN(C(=O)CN2CCOC2=O)CC1	9	8	x	x	x	x
O=C(NCc1ccco1)c1cnn2c1N[C@@H](c1ccccc1)C[C@@H]2C(F)(F)F	x	x	0%	x	x	x
C#CCN(C[C@H]1[C@H](OC(=O)Nc2cccs2)[C@H](OC(=O)Nc2cccs2)C[C@H]2C(=O)N(c3ccccc3)C(=O)[C@@H]12)S(=O)(=O)c1ccc(C)cc1	x	x	x	-15%	-6%	x
CCOC(=O)c1[nH]c2ccc(C)cc2c1N	61*	27*	14%	x	x	u
CCOc1ccc(NC(=O)C(=S)NC2CCCCC2)cc1	37	22*	u	12%	11%	15%
O=C(NC(=S)NNC(=O)c1ccccc1F)c1cccnc1	55*	20*	15%[46.1 µM]	-1%[7.34 µM]	2%[7.34 µM]	-25%
O=C(CCCCl)Nc1nc(-c2ccc3c(c2)OCCO3)cs1	70*	31*	18%[46.1 µM]	u	-29%	u
CN(C)CCCn1c(NCc2ccc3c(c2)OCO3)nc2ccccc21	-9	-4	u	i	-11%	-12%
CCOC(=O)c1c(NC(=O)c2ccco2)sc2c1CCCCC2	-9	-1	u	i	-10%	0%
CCn1c(=O)cc(SCC(=O)NCc2cccc(Cl)c2)c2ccccc21	x	x	u	-25%	-23%	-23%[46.1 µM]
N/C(=N\OC(=O)c1ccccc1F)c1cccc([N+](=O)[O-])c1	56*	39*	x	x	x	x
O=C(O)/C=C/c1nc(-c2ccccc2)n2ccccc12	79*	71*	u	i	-1%	1%

Screening results from PubChem BioAssay.
